Hits are enriched below; roughly 3.5% of the tested compounds scored in any of these assays.
FBW7 act: activators of human E3 ligase FBW7; AlphaScreen FBW7–phospho-cyclin E peptide binding, activator screen; Q969H0; normalized activity (activation), % at 26.1 µM; 0.13% of 650,000 active; in the data active = normalized activity above about 1.9%;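 note: purified mutant Fbw7 with reduced substrate affinity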
Target sequence (Q969H0 whole entry, looked up): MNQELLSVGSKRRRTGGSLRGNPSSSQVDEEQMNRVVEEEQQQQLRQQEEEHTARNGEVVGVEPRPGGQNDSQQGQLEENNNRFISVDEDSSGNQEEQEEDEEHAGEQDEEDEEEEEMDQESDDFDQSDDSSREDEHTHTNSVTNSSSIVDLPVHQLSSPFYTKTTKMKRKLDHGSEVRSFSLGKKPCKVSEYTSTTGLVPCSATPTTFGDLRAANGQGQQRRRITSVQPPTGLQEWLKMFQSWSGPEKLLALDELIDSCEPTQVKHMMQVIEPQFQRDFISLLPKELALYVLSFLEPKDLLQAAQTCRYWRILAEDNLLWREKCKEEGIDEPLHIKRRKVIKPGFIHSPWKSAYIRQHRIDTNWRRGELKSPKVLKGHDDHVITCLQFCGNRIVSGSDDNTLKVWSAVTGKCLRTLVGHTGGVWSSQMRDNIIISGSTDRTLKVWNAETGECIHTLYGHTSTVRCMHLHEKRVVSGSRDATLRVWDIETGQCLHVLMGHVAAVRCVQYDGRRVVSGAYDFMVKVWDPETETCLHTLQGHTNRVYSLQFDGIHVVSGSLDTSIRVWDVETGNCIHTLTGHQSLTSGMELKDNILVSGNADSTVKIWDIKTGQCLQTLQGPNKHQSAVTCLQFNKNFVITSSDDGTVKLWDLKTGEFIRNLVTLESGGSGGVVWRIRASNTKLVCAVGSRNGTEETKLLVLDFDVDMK
GPR151 activ: activates the human receptor GPR151. activation, % at 11.2 µM. PathHunter beta-arrestin GPR151 cells, luminescence. 1% of 650,000 active; in the data active = activation above about 4.9%;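 note: 0% = median of compound wells and 100% = cells with positive control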
MITF inh: inhibitors of human MITF. inhibition, % at 2.6 µM. 0.91% of 650,000 active. AID 1259374. O75030. AlphaScreen MITF homodimerization, bead proximity signal; in the data active = inhibition above about 50%;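 note: 0% = vehicle wells with protein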
TEAD-YAP block: TEAD-YAP interaction inhibition. HEK-TIYL cells, TEAD-Gal4/YAP UAS-luciferase luminescence. 1.4% of 640,000 active. inhibition, % at 9.12 µM. AID 1259422; in the data active = inhibition above about 32%;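 note: 0% = median of test compound wells and 100% = reference inhibitor wells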
Starred values were filed as active, the others as inactive; . = not tested or not shown; ! = repeats disagree.

SMILES | FBW7 act | GPR151 activ | MITF inh | TEAD-YAP block
CC(COc1ccc2ccccc2c1)Nc1cc(Cl)ncn1 (stereo unspecified) | 0.1 | -0.6 | 17.5 | 1.7
Cc1cc(=O)[nH]c(N/N=C/c2cc(Br)ccc2O)n1 | 0.1 | -1.6 | 64.8* | 7.4
O=C(/C=C/c1cccs1)Nc1ccc(Cl)c2ncsc12 | 0.1 | 1.1 | -9.8 | 87.0*
O=C(NCCCn1ccnc1)NC(C(F)(F)F)C(F)(F)F | 0.1 | 0.6 | -0.1 | 5.4
CCN(CC)S(=O)(=O)c1ccc(NC(=O)CCc2ccccc2)cc1 | 0.0 | 2.0 | 1.2 | 3.5
O=C(C1CCN(S(=O)(=O)c2ccc(F)cc2)CC1)N1CCCCC1 | 0.3 | -0.2 | -8.1 | 6.7
Nc1ccc2cc(S(=O)(=O)O)cc(O)c2c1 | -1.9 | -0.5 | 77.1* | -2.1
Cc1ccc(S(=O)(=O)N2CCCCC2CCNC(=O)C(=O)NCc2cccnc2)cc1 (stereo unspecified) | 0.6 | -0.5 | 2.2 | 36.3*
COc1ccc(N2C(N)=C(C#N)C(c3cc(OC)c(OC)c(OC)c3)C3=C2CCCC3=O)cc1 (stereo unspecified) | -0.1 | 0.8 | 8.1 | 53.7*
COc1ccc(N2CCN(c3ncnc4c3cnn4CCNC(=O)c3cccs3)CC2)cc1 | -0.2 | 0.7 | -7.3 | 36.9*
Cc1cccc(C(=O)NC(=S)Nc2ccc(NC(=O)c3ccco3)cc2)c1 | -0.1 | 0.3 | -2.6 | -2.1
O=C(c1ccccc1)c1ccc(C(=O)N2CCN(c3ccccc3)CC2)o1 | -0.2 | 0.2 | -3.6 | -28.7
C[C@@H]1C[C@H]2[C@@H]3CCC4=CC(=O)C=CC4(C)[C@@]3(F)[C@@H](O)CC2(C)[C@@]1(O)C(=O)CO (stereo partly specified) | 0.0 | 0.5 | -3.9 | .
COc1ccc(S(=O)(=O)N2c3ccccc3CC2C)cc1 (stereo unspecified) | -0.2 | 1.6 | -0.4 | 47.5*
Oc1ccccc1NC(c1cccnc1)c1ccc2cccnc2c1O (stereo unspecified) | -0.3 | -1.4 | 97.8* | 6.6
COc1ccc(C(C)NC(=O)CN(c2ccccc2C)S(=O)(=O)c2ccc(C)cc2)cc1 (stereo unspecified) | 0.4 | -1.2 | 17.4 | 12.0
O=C(Nc1cccc(-c2cn3cccnc3n2)c1)C1CCCCC1 | -0.3 | 1.4 | 3.9 | -14.2
Cc1ccc(NS(=O)(=O)c2cc(C(=O)Nc3ccccc3)ccc2Br)cc1 | -0.1 | 1.3 | -5.8 | 38.7*
CCOc1ccc(C2C(C#N)=C(N)N(c3ccc(OC)cc3)C3=C2C(=O)CC(C)(C)C3)cc1 (stereo unspecified) | 0.1 | -0.8 | 8.0 | 46.6*
Cc1nnc2c(=O)n(C)c(=O)n(C)c2n1 | 0.6 | 1.7 | -10.3 | -7.1
CC(=O)c1ccc(NC(=O)c2cc(NC(=O)c3ccc([N+](=O)[O-])cc3)cc(C(=O)Nc3ccc(C(C)=O)cc3)c2)cc1 | -0.1 | 0.4 | 5.7 | 4.7
CN1CCN(c2ccc(NC(=O)c3cccc(Br)c3)cc2)CC1 | 0.1 | -6.1 | 9.6 | -34.0
O=C(/C=C/c1ccccc1)N1CCN(Cc2nc(-c3ccc(F)cc3)cs2)CC1 | -0.1 | 0.5 | 9.7 | 38.6*
CC(C)(C)n1nc2c(c1NC(=O)c1c(F)cccc1Cl)CS(=O)C2 (stereo unspecified) | -0.2 | -0.3 | -2.0 | 8.1
CC1CCCN(C(=O)C2CCN(Cc3ccccn3)CC2)C1 (stereo unspecified) | -0.2 | 2.5 | 18.1 | 3.7
SMILES | FBW7 act | GPR151 activ | MITF inh | TEAD-YAP block
CCN1CCc2c(sc(NC(=O)c3ccc(S(=O)(=O)N(CC)CC)cc3)c2-c2nc3ccccc3s2)C1 | 0.1 | 0.1 | 4.7 | -0.8
CC1=C(C(=O)OCc2ccc3c(c2)OCO3)C(c2ccc([N+](=O)[O-])cc2)NC(=O)N1 (stereo unspecified) | 0.0 | -0.4 | 3.6 | 76.1*
COc1ccc(NC(=O)Cc2ccccc2[N+](=O)[O-])cc1Cl | -0.1 | 1.5 | -8.0 | -32.3
CC(=O)Nc1nc(-c2ccc3c(c2)CCN3C(C)=O)c(C)s1 | 0.9 | -0.7 | -11.8 | 52.9*
CC(C)n1cnc2c(NC3CCN(Cc4ccccc4)CC3)nc(-c3ccc(C(N)=O)cc3)nc21 | 0.1 | -1.9 | -8.4 | 92.0*
O=C(O)C1CCN(Cc2ccccn2)CC1 | -0.2 | 0.6 | -5.3 | 0.4
COc1ccc([C@@H](C)NC(=O)CCC2(Cc3ccc(C)cc3)CCC(=O)N2)cc1 (stereo partly specified) | -0.1 | 0.5 | -0.3 | 9.3
CC(=O)Nc1ccc(NC(C)=O)c2c1C(=O)c1c(NC(C)=O)ccc(NC(C)=O)c1C2=O | -0.1 | 1.5 | 82.0* | 1.1
O=C(Nc1ccc2c(c1)CN(C(=O)c1ccco1)CC2)c1ccc(F)c(F)c1 | -0.1 | 1.3 | -1.3 | -12.6
CCn1c(=O)c(-c2ccccc2)c(O)c2ccccc21 | 0.2 | -1.7 | 6.8 | -0.5
CSc1ccc(-c2ccc(-n3ccnc3)cc2)nn1 | -0.1 | -7.8 | -37.2 | 52.0*
N[C@H](Cc1cccc(F)c1)c1nc2ncc(-c3ccncc3)cc2[nH]1 | -0.8 | 0.0 | 10.6 | 48.2*
C[C@]12C=CC(=O)C=C1CCC1C2[C@@H](O)C[C@@]2(C)C1CC[C@]2(O)C(=O)COC(=O)CCC(=O)O (stereo partly specified) | 8.0* | 0.6 | 1.9 | -7.3
Cn1c(-c2ccccc2)cnc1NC(=O)c1ccc(F)cc1 | 0.0 | -1.3 | -0.6 | 49.1*
Clc1ccccc1/C=C/c1nc(-c2ccccn2)no1 | 0.1 | -11.8 | 9.2 | 85.3*
CC(C)c1ccc2nc(SCC(=O)N3CCOCC3)c(C#N)cc2c1 | 0.0 | -1.3 | -0.3 | 36.2*
CS(=O)(=O)c1ccc2nc(NC(=O)C3=COCCO3)sc2c1 | -0.1 | -1.2 | 9.5 | -13.1
Cc1ccc(C(=O)Oc2coc(CSc3nc(C)cs3)cc2=O)cc1 | 0.0 | 0.5 | 9.5 | 2.7
CCn1c(O)c(C=Nc2ccccc2Cl)sc1=S | -0.1 | -0.4 | -2.9 | 32.4*
CC(=O)c1cccc(NC(=O)COc2ccccc2C(C)C)c1 | -0.1 | 0.3 | -9.1 | 3.2
COc1cc(OC)cc(C(=O)N2CCN(Cc3ccc(F)cc3)CC2)c1 | 0.0 | 0.6 | 50.5 | -5.4
O=C(Cc1cccs1)NCCCCCCNC(=O)Cc1cccs1 | 0.0 | -0.4 | 3.4 | -4.2
N#CC(C#N)=NNc1ccc(SC(F)F)cc1 | -0.1 | 0.8 | 5.8 | 73.6*
Oc1ccccc1CNCc1ccccn1 | -0.6 | -0.3 | 76.5* | -4.6
O=C(Nc1ccc2nc3n(c(=O)c2c1)CCCCC3)c1c(F)ccc([N+](=O)[O-])c1F | 0.0 | 0.1 | 9.1 | 36.2*
CCOc1ccc2nc(NC(=O)c3cc(Cl)cc(Cl)c3)sc2c1 | -0.1 | 0.6 | 7.2 | -30.5
CCOC(=O)c1sc(NC(=O)c2ccco2)c(SC#N)c1C | -0.1 | -1.1 | 5.4 | 34.4*
